Data as given in PubChem BioAssay (EPA / NIEHS).
Several values for one entry are separate records, joined by “and”; a condition that tells them apart may be missing. Equal values may be shown once. Results filed as inconclusive are left out. Activity calls are given as the source filed them. The calls were made as follows: active = hit-call score of the fitted dose curve at least 0.9, where 1 is the maximum; inconclusive = response in the unintended direction; inactive = score below 0.9.

Each compound was assayed against Bile acid receptor (Homo sapiens) (UniProt Q96RI1) (assay: OT_FXR_FXRSRC1_1440: Odyssey Thera (OT) 24-hour HEK293T Protein-Complementation Assay for Farnesoid X receptor/SRC-1 Co-activator (AID 2283384)).
Sequence of Bile acid receptor (Homo sapiens) (Q96RI1 whole entry, looked up, the tested form may be a part): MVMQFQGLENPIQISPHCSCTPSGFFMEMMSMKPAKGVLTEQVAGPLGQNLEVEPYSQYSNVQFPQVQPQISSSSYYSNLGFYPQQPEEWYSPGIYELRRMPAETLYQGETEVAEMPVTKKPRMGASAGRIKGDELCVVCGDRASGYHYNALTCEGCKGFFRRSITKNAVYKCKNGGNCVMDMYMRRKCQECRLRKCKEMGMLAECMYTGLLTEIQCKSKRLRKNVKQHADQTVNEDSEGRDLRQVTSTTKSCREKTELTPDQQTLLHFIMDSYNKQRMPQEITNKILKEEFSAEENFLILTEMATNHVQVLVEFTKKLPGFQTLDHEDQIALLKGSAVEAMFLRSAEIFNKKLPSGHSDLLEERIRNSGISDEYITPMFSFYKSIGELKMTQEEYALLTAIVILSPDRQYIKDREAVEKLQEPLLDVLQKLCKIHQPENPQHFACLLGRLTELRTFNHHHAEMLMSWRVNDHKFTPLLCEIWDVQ
How it was run: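 Protein-fragment complementation: FXR and SRC-1 fused to reporter fragments that reassemble on interaction, read by fluorescence intensity. Human HEK293T cells measured 24 h post-dose; positive-direction fit versus DMSO.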
For `CN(C)C(=O)NC1(c2ccccc2)CCN(CC[C@@]2(c3ccc(F)c(F)c3)CN(C(=O)c3ccccc3)CCO2)CC1`, the outcome was “inactive”.
With `Cn1cnc2c1c(=O)[nH]c(=O)n2C` the outcome was “inactive”.
For `CC(C)COC(=O)CCCCC(=O)OCC(C)C`, the outcome was “inactive”.
For `c1ccc2occc2c1`, the outcome was “inactive”.
In the case of `COC(=O)CCCC(=O)OC`, the outcome is reported as “inactive”.
For `Nc1nc(Cl)nc2c1ncn2[C@H]1C[C@H](O)[C@@H](CO)O1`, the AC50 was 21.1 µM (active).
`O=C(O)c1[nH]n(-c2ccc(S(=O)(=O)O)cc2)c(=O)c1N=Nc1ccc(S(=O)(=O)O)cc1` was tested, and the outcome was “inactive”.
For `O=C1c2c(O)cccc2Cc2cccc(O)c21`, the outcome was “inactive”.
`COC(=O)CCC(=O)OC` was tested, and the outcome was “inactive”.

What follows are compounds tested against Retinoic acid receptor RXR-alpha (Homo sapiens) (UniProt P19793) (assay: OT_NURR1_NURR1RXRa_0480: Odyssey Thera (OT) 8-hour HEK293T Protein Complementation Assay for Nurr1/retinoid X receptor (RXR) (AID 2283385)).
Sequence of Retinoic acid receptor RXR-alpha (Homo sapiens) (P19793 whole entry, looked up, the tested form may be a part): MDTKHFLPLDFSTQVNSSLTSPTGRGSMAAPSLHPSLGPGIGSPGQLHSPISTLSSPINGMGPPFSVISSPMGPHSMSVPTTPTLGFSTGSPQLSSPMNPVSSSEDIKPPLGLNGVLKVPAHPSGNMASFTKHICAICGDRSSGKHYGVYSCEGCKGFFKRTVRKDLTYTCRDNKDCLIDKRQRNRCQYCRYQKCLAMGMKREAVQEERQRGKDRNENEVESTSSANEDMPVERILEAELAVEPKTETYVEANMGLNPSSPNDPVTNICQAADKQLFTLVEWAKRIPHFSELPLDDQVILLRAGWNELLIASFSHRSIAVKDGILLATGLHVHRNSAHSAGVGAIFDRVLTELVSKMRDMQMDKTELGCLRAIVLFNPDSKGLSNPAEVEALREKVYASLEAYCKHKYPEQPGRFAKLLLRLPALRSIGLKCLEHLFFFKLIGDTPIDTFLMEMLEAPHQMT
How it was run: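 Interaction of Nurr1 with RXRα read as reconstituted reporter fluorescence in a HEK293T fragment-complementation system, 8 h post-treatment; increase over DMSO baseline analysed.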
For `CN(C)C(=O)NC1(c2ccccc2)CCN(CC[C@@]2(c3ccc(F)c(F)c3)CN(C(=O)c3ccccc3)CCO2)CC1`, the outcome was “inactive”.
For `CC(=O)S[C@H](C(=O)N[C@H]1Cc2ccccc2[C@H]2CCC[C@@H](C(=O)O)N2C1=O)C(C)C`, the outcome was “inactive”.
`O=C1NC(=O)C(c2ccccc2)(c2ccccc2)N1` was tested, and the outcome was “inactive”.
In the case of `Cn1cnc2c1c(=O)[nH]c(=O)n2C`, the outcome is reported as “inactive”.
`CC(C)COC(=O)CCCCC(=O)OCC(C)C` was tested, and the outcome was “inactive”.
In the case of `CCCC(=O)O`, the outcome is reported as “inactive”.
With `O=C(O)CN(CC(=O)O)CC(=O)O` the outcome was “inactive”.
`c1ccc2occc2c1` was tested, and the outcome was “inactive”.
`COC(=O)[C@H]1[C@H]2C[C@@H]3c4[nH]c5cc(OC)ccc5c4CCN3C[C@H]2C[C@@H](OC(=O)c2cc(OC)c(OC)c(OC)c2)[C@@H]1OC` was tested, and the AC50 was 16.6 µM (active) and 22.4 µM (active).
For `COC(=O)CCCC(=O)OC`, the outcome was “inactive”.
With `Nc1nc(Cl)nc2c1ncn2[C@H]1C[C@H](O)[C@@H](CO)O1` the AC50 was 50 µM (active) and 41.2 µM (active).
`O=C(O)c1[nH]n(-c2ccc(S(=O)(=O)O)cc2)c(=O)c1N=Nc1ccc(S(=O)(=O)O)cc1` was tested, and the outcome was “inactive”.
With `O=C1c2c(O)cccc2Cc2cccc(O)c21` the outcome was “inactive”.
With `CC(C)c1cccc(C(C)C)c1` the outcome was “inactive”.
For `COC(=O)CCC(=O)OC`, the outcome was “inactive”.
In the case of `CC(=O)CC(c1ccccc1)c1c(O)c2ccccc2oc1=O` (centres undefined), the outcome is reported as “inactive”.

The compounds below were run against Retinoic acid receptor RXR-alpha (Homo sapiens) (UniProt P19793) (assay: OT_NURR1_NURR1RXRa_1440: Odyssey Thera (OT) 24-hour HEK293T Protein Complementation Assay for Nurr1/retinoid X receptor (RXR) (AID 2283386)).
How it was run: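 Gain in fluorescence, fitted relative to DMSO, reflects Nurr1–RXRα association in HEK293T cells after 24 h dosing. Bait and prey are each linked to a reporter-protein fragment that reassembles on interaction.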
For `CC(=O)OC1CC(C)OC(C)O1` (centres undefined), the outcome was “inactive”.
For `CN(C)C(=O)NC1(c2ccccc2)CCN(CC[C@@]2(c3ccc(F)c(F)c3)CN(C(=O)c3ccccc3)CCO2)CC1`, the outcome was “inactive”.
With `CC(=O)S[C@H](C(=O)N[C@H]1Cc2ccccc2[C@H]2CCC[C@@H](C(=O)O)N2C1=O)C(C)C` the outcome was “inactive”.
In the case of `O=C1NC(=O)C(c2ccccc2)(c2ccccc2)N1`, the outcome is reported as “inactive”.
With `Cc1occc(=O)c1O` the outcome was “inactive”.
With `Cn1cnc2c1c(=O)[nH]c(=O)n2C` the outcome was “inactive”.
`CC(C)COC(=O)CCCCC(=O)OCC(C)C` was tested, and the outcome was “inactive”.
For `CCCC(=O)O`, the outcome was “inactive”.
With `O=C(O)CN(CC(=O)O)CC(=O)O` the outcome was “inactive”.
For `CCCCOC(=O)CCCCC(=O)OCCCC`, the outcome was “inactive”.
For `COC(=O)[C@H]1[C@H]2C[C@@H]3c4[nH]c5cc(OC)ccc5c4CCN3C[C@H]2C[C@@H](OC(=O)c2cc(OC)c(OC)c(OC)c2)[C@@H]1OC`, the AC50 was 16.5 µM (active) and 25.1 µM (active).
In the case of `COC(=O)CCCC(=O)OC`, the outcome is reported as “inactive”.
With `Nc1nc(Cl)nc2c1ncn2[C@H]1C[C@H](O)[C@@H](CO)O1` the AC50 was 46.7 µM (active) and 44.1 µM (active).
In the case of `O=NO`, the outcome is reported as “inactive”.
`O=C(O)c1[nH]n(-c2ccc(S(=O)(=O)O)cc2)c(=O)c1N=Nc1ccc(S(=O)(=O)O)cc1` was tested, and the outcome was “inactive”.
`CCc1cc(C2=C(C(=O)O)N(c3ccccc3C(F)(F)F)S(=O)(=O)c3ccccc32)cc2c1OCO2` was tested, and the outcome was “inactive”.
For `CCCC[C@H]1CN(CC2CCOCC2)C(=O)OC12CCN(C1(C)CCN(C(=O)c3c(C)ncnc3C)CC1)CC2`, the outcome was “inactive”.
For `CC(=O)OCC(COC(C)=O)OC(C)=O`, the outcome was “inactive”.
For `O=C1c2c(O)cccc2Cc2cccc(O)c21`, the outcome was “inactive”.
In the case of `CC(N)=O`, the outcome is reported as “inactive”.
With `CC(C)c1cccc(C(C)C)c1` the outcome was “inactive”.
In the case of `COC(=O)CCC(=O)OC`, the outcome is reported as “inactive”.
For `C/C=C/C=C/C(=O)O`, the outcome was “inactive”.
For `CC(=O)CC(c1ccccc1)c1c(O)c2ccccc2oc1=O` (centres undefined), the outcome was “inactive”.
